# Inconclusive results are not listed. The source made the active and inactive calls. Rule for the calls, unless noted: active = hit-call score of the fitted dose curve at least 0.9, where 1 is the maximum; inactive = score below 0.9.
# Legend:
# [1] = biological target: Oxysterols receptor LXR-alpha (Homo sapiens) (UniProt Q13133); experiment: ATG_LXRa_TRANS: Attagene TRANS-FACTORIAL HepG2 Assay for human Liver X Receptor alpha (LXRa) (AID 2282980; active = hit-call score of the fitted dose curve at least 0.9, where 1 is the maximum); conditions: HepG2 Attagene TRANS reporter, LXRa transactivation
# Sequence of Oxysterols receptor LXR-alpha (Homo sapiens) (Q13133 whole entry, looked up, the tested form may be a part): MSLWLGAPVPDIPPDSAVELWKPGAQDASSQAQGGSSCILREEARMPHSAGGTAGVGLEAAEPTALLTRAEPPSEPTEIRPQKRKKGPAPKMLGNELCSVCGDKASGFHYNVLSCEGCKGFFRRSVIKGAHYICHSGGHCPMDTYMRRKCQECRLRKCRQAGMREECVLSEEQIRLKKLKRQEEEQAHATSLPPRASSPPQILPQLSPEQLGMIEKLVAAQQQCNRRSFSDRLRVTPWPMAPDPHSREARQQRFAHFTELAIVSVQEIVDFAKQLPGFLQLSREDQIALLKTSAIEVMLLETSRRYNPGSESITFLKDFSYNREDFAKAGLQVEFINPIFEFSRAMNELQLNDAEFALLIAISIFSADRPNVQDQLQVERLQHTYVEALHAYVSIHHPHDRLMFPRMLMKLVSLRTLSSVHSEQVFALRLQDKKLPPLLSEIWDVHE
# Outline: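 Chemical-induced reporter mRNA measured by RT-PCR with fluorescent labelling and capillary electrophoresis after 24 h dosing of transiently transfected HepG2 cells expressing exogenous NR-Gal4 chimeras; increases scored against DMSO baseline.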
# [2] = ATG_M_06_TRANS: Attagene TRANS-FACTORIAL HepG2 Assay for M06 Transcription Factor (Internal Marker) (AID 2282983; active = hit-call score of the fitted dose curve at least 0.9, where 1 is the maximum); conditions: HepG2 Attagene TRANS M06 internal marker reporter
# Outline: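 Background-control reporter readout: after 24 h chemical exposure of transiently transfected HepG2 (GAL4-UAS reporter units), mRNA quantified by RT-PCR with fluorescent labeling and capillary electrophoresis. Gain-of-signal fitting against DMSO baseline.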
# [3] = ATG_M_32_TRANS: Attagene TRANS-FACTORIAL HepG2 Assay for M32 Transcription Factor (Internal Marker) (AID 2282984; active = hit-call score of the fitted dose curve at least 0.9, where 1 is the maximum;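 note: transcript level of a background control reporter unit measured by RT-PCR and capillary electrophoresis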); conditions: HepG2 Attagene TRANS M32 internal marker reporter
# Outline: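 Internal-marker readout from a multiplexed transcription reporter panel. HepG2 cells were transfected with GAL4-UAS reporter units, treated 24 hours, and reporter transcript levels determined by fluorescence after RT-PCR and capillary separation.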
# [4] = biological target: Nuclear receptor subfamily 4 group A member 2 (Homo sapiens) (UniProt P43354); experiment: ATG_NURR1_TRANS: Attagene TRANS-FACTORIAL HepG2 Assay for human Nuclear Receptor Related Protein 1 (NURR1) (AID 2282985; active = hit-call score of the fitted dose curve at least 0.9, where 1 is the maximum); conditions: HepG2 Attagene TRANS reporter, mRNA readout
# Sequence of Nuclear receptor subfamily 4 group A member 2 (Homo sapiens) (P43354 whole entry, looked up): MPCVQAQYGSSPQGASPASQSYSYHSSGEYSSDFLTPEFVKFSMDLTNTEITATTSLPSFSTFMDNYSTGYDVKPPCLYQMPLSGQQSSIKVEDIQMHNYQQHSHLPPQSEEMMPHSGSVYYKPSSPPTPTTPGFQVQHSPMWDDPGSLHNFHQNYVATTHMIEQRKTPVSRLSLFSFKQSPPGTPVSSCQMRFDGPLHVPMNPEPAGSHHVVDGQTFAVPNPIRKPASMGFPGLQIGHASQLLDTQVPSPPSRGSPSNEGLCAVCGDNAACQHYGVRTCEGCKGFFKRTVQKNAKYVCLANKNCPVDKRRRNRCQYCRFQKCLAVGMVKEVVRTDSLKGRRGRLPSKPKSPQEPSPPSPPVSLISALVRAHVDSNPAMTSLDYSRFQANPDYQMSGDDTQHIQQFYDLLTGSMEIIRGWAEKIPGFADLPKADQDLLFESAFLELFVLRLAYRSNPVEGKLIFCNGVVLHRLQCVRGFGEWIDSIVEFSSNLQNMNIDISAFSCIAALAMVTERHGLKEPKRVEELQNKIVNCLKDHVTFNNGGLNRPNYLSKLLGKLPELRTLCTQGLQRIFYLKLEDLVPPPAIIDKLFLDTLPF
# Outline: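 Endpoint: reporter mRNA increase relative to DMSO. HepG2 cells transfected with reporter units, treated 24 h; RNA processed by RT-PCR, labelling, HpaI digestion and capillary electrophoresis.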
# [5] = biological target: Transcriptional activator Myb (Homo sapiens) (UniProt P10242); experiment: ATG_Myb_CIS: Attagene CIS-FACTORIAL HepG2 Assay for human Myeloblastosis (Myb) Proto-Oncogene Transcription Factor (AID 2282986); conditions: HepG2 Attagene CIS-FACTORIAL Myb reporter transcription; actives raise or lower the signal
# Sequence of Transcriptional activator Myb (Homo sapiens) (P10242 whole entry, looked up): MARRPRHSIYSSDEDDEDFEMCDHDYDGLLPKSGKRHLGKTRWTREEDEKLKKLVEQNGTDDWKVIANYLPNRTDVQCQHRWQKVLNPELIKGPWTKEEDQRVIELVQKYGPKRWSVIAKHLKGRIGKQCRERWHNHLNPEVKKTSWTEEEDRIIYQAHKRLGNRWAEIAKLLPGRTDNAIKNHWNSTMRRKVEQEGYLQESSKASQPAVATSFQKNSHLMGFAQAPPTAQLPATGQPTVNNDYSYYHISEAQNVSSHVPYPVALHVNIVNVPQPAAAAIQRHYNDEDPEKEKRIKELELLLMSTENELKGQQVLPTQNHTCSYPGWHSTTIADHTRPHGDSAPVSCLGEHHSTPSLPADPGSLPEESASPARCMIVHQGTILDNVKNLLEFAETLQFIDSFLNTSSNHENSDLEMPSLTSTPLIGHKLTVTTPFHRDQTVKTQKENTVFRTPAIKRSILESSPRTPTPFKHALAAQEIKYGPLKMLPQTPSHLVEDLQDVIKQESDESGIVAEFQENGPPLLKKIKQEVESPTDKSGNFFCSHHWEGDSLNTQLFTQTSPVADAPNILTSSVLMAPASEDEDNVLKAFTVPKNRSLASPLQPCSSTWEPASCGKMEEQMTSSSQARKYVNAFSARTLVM
# Outline: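 Reporter mRNA is quantified by RT-PCR and capillary electrophoresis 24 h after dosing HepG2 cells transfected with cis-regulated reporter units, which track endogenous transcription factor activity. Gain and loss of signal are fitted versus DMSO baseline.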
# [6] = biological target: Nuclear respiratory factor 1 (Homo sapiens) (UniProt Q16656); experiment: ATG_NRF1_CIS: Attagene CIS-FACTORIAL HepG2 Assay for human Nuclear Respiratory Factor 1 (NRF1) Orphan Gene (AID 2282987); conditions: HepG2 NRF1 cis-element reporter, Attagene multiplex; actives raise or lower the signal
# Sequence of Nuclear respiratory factor 1 (Homo sapiens) (Q16656 whole entry, looked up): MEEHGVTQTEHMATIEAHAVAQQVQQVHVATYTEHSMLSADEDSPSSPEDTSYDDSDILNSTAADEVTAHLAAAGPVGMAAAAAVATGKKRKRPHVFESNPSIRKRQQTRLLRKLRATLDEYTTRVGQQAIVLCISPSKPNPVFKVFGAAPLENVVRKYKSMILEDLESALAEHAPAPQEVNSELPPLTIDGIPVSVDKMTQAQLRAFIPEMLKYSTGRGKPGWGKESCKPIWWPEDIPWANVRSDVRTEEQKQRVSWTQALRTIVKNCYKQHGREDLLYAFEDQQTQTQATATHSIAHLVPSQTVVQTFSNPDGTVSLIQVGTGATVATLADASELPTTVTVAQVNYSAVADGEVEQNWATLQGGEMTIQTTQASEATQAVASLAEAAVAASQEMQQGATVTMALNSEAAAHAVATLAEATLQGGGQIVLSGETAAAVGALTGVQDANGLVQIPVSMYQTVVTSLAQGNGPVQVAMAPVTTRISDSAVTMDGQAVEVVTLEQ
# Outline: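 Endogenous NRF1-driven reporter transcription in transfected HepG2 cells after 24 h treatment. Readout: RT-PCR products, 6-FAM labelled and resolved by capillary electrophoresis; changes fitted both directions relative to DMSO.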
# [7] = ATG_NFI_CIS: Attagene CIS-FACTORIAL HepG2 Assay for human Nuclear Factor I (NFI) (AID 2282989); conditions: HepG2 cis-regulatory reporter, NFI response element transcription; actives raise or lower the signal
# Outline: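 Transient MRTU transfection of HepG2 → 24 h chemical dosing → total RNA, oligo(dT) RT → PCR, 6-FAM primer extension, HpaI cut → capillary electrophoresis. Endpoint fitted bidirectionally relative to DMSO.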
# [8] = biological target: Myc proto-oncogene protein (Homo sapiens) (UniProt P01106); experiment: ATG_Myc_CIS: Attagene CIS-FACTORIAL HepG2 Assay for human Myelocytomatosis (Myc) Proto-Oncogene Transcription Factor (AID 2282990); conditions: HepG2, Attagene cis-reporter transcription factor activity; actives raise or lower the signal
# Sequence of Myc proto-oncogene protein (Homo sapiens) (P01106 whole entry, looked up, the tested form may be a part): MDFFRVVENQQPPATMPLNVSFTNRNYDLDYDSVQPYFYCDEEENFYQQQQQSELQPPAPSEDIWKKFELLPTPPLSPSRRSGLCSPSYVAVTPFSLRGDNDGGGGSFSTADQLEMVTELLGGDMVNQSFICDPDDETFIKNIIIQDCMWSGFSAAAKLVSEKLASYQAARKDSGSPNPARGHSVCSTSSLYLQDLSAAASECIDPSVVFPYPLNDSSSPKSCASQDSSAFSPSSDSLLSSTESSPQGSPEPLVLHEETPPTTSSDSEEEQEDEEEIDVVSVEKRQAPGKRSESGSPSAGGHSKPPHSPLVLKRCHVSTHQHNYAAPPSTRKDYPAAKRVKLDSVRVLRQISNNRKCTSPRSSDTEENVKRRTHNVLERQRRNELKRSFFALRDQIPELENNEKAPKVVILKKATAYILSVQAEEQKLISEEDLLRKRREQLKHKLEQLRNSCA
# Outline: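 Fluorescence intensity of reporter-specific cDNA fragments, separated by capillary electrophoresis, gives the signal. Transfected HepG2 cells carrying cis-promoter reporter constructs are incubated with compound for 24 h; DMSO serves as baseline.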
# [9] = ATG_NF_kB_CIS: Attagene CIS-FACTORIAL HepG2 Assay for human Nuclear Factor Kappa B (NF-kB) (AID 2282991); conditions: HepG2 Attagene cis-factorial NF-kB reporter mRNA; actives raise or lower the signal
# Outline: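 Readout is reporter transcript level, gain or loss versus DMSO, measured 24 h post-dose via RT-PCR, fluorescent labelling and capillary electrophoresis. Human HepG2 liver cells carried transiently transfected CIS reporter constructs reflecting endogenous factors.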
# [10] = ATG_NRF2_ARE_CIS: Attagene CIS-FACTORIAL HepG2 Assay for human Nuclear Factor Erythroid 2 Related Factor 2 (NFR2) response to Antioxidant Response Elements (ARE) (AID 2282992); conditions: HepG2 Attagene ARE/NRF2 reporter, transcription factor activity; actives raise or lower the signal
# Outline: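 Endogenous transcription factor activity read out as reporter transcript levels (RT-PCR plus capillary electrophoresis, fluorescence) in transiently transfected HepG2 cells. Measured at 24 h after dosing; gain or loss of signal fitted versus DMSO.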
# [11] = ATG_Oct_MLP_CIS: Attagene CIS-FACTORIAL HepG2 Assay for human Octamer-Binding Transcription Factor (Oct) (AID 2282993); conditions: HepG2 Attagene cis-factorial Oct reporter, mRNA; actives raise or lower the signal
# Outline: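 Transient MRTU transfection of HepG2 → 24 h compound treatment → RNA isolation, reverse transcription, PCR → 6-FAM primer extension, HpaI digest → capillary electrophoresis. Activity fitted both directions against DMSO.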
# [12] = biological target: Cellular tumor antigen p53 (Homo sapiens) (UniProt P04637); experiment: ATG_p53_CIS: Attagene CIS-FACTORIAL HepG2 Assay for human p53 Transcription Factor (AID 2282994); conditions: HepG2 p53 cis-element reporter, Attagene mRNA; actives raise or lower the signal
# Sequence of Cellular tumor antigen p53 (Homo sapiens) (P04637 whole entry, looked up): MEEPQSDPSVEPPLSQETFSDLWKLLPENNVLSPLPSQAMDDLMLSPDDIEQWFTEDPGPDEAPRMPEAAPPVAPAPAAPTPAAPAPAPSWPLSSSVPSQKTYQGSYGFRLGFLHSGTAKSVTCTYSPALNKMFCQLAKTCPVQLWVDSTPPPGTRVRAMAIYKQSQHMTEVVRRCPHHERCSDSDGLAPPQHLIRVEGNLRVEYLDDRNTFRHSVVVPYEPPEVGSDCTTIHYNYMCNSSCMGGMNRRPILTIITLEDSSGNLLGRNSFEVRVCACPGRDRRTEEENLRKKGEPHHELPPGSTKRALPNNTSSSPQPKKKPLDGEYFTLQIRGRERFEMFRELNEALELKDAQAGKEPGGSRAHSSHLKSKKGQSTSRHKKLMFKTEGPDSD
# Outline: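 Endogenous p53 activity read in transiently transfected HepG2 from a cis-element-driven reporter transcript after 24 h exposure. RNA reverse-transcribed, PCR-amplified, fluorescently labelled and sized by capillary electrophoresis; gain or loss fitted against DMSO baseline.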
# [13] = BSK_3C_TissueFactor: BioMAP Diversity Plus: 3C Assay for Tissue Factor Biomarker Activity (AID 2282997); conditions: BioMAP 3C HUVEC, tissue factor biomarker readout; actives raise or lower the signal
# Outline: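 Tissue factor on primary human umbilical vein endothelium was read by ELISA 24 h after dosing, gain or loss relative to DMSO. Cytotoxicity ran alongside via SRB (0.1%, TCA-fixed, 560 nm).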
# [14] = BSK_3C_uPAR: BioMAP Diversity Plus: 3C Assay for Urokinase-type plasminogen activator receptor (uPAR) Biomarker Activity (AID 2282998); conditions: BioMAP 3C HUVEC, uPAR biomarker ELISA; actives raise or lower the signal
# Outline: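 ELISA readout of uPAR on human vascular endothelium (umbilical vein primary cells), taken 24 h after chemical dosing. Increases and decreases are both fitted relative to DMSO vehicle.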
# [15] = BSK_3C_VCAM1: BioMAP Diversity Plus: 3C Assay for Vascular cell adhesion molecule 1 (VCAM1) Biomarker Activity (AID 2282999); conditions: BioMAP 3C HUVEC, VCAM1 ELISA, cytokine-stimulated; actives raise or lower the signal
# Outline: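 HUVEC primary cells, 24 h compound exposure; VCAM-1 by ELISA; gain/loss of signal fitted bidirectionally vs DMSO baseline.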
# [16] = BSK_4H_Eotaxin3: BioMAP Diversity Plus: 4H Assay for Eotaxin 3 Biomarker Activity (AID 2283000); conditions: primary human endothelial cells (HUVEC); actives raise or lower the signal;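 for outcome: CCL26 protein level quantified by ELISA in parallel with SRB cytotoxicity check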
# Outline: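 Human umbilical vein endothelial cells (BSK_4H system) dosed with test chemical; Eotaxin-3 (CCL26) measured by ELISA 24 h after dosing. Bidirectional curve fitting relative to DMSO negative control as baseline.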
# [17] = biological target: human Peroxisome Proliferator-activated Receptor alpha (PPARa), PPARA (gene 5465) (UniProt Q07869); experiment: ATG_PPARa_TRANS: Attagene TRANS-FACTORIAL HepG2 Assay for human Peroxisome Proliferator-activated Receptor alpha (PPARa) (AID 2283001; active = hit-call score of the fitted dose curve at least 0.9, where 1 is the maximum)
# Sequence of human Peroxisome Proliferator-activated Receptor alpha (PPARa), PPARA (gene 5465) (Q07869 whole entry, looked up): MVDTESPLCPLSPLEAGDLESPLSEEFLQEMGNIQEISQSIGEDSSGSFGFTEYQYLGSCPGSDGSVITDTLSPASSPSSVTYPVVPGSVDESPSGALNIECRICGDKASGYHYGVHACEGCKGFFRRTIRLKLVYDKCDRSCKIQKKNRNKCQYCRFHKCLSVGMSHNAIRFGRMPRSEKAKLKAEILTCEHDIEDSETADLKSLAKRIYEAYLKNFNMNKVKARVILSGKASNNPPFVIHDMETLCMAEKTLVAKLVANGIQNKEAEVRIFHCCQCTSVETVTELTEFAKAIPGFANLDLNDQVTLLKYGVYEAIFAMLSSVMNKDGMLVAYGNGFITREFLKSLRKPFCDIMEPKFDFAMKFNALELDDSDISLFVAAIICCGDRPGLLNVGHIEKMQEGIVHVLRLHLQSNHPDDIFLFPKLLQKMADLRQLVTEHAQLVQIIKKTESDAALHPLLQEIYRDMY
# Outline: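 HepG2, transient MRTU transfection, 24 h treatment. RT-PCR → FAM labelling → capillary electrophoresis. Fit vs DMSO, positive direction.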
# [18] = biological target: human Peroxisome Proliferator-activated Receptor delta (PPARd), PPARD (gene 5467) (UniProt Q03181); experiment: ATG_PPARd_TRANS: Attagene TRANS-FACTORIAL HepG2 Assay for human Peroxisome Proliferator-activated Receptor delta (PPARd) (AID 2283002; active = hit-call score of the fitted dose curve at least 0.9, where 1 is the maximum)
# Sequence of human Peroxisome Proliferator-activated Receptor delta (PPARd), PPARD (gene 5467) (Q03181 whole entry, looked up, the tested form may be a part): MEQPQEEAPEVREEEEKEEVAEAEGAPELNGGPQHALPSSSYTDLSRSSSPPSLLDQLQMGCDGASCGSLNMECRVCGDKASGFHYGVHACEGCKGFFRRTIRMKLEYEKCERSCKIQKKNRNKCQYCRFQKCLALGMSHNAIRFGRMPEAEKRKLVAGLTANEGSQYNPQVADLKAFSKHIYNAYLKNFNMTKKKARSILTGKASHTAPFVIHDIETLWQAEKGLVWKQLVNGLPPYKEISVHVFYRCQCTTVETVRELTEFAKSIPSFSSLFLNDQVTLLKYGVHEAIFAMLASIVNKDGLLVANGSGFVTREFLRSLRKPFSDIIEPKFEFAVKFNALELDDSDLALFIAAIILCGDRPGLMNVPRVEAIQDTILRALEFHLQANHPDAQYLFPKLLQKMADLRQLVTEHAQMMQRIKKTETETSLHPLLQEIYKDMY
# Outline: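 Fluorescence from capillary electrophoresis of labelled RT-PCR reporter fragments gives the signal; DMSO sets baseline. Cells: HepG2 transiently carrying GAL4-UAS reporter units plus chimeric nuclear receptor-Gal4 proteins, exposed to chemicals for 24 h.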
# [19] = biological target: Oxysterols receptor LXR-beta (Homo sapiens) (UniProt P55055); experiment: ATG_LXRb_TRANS: Attagene TRANS-FACTORIAL HepG2 Assay for human Liver X Receptor beta (LXRb) (AID 2282981; active = hit-call score of the fitted dose curve at least 0.9, where 1 is the maximum); conditions: HepG2 Attagene TRANS GAL4-LXRb reporter, mRNA
# Sequence of Oxysterols receptor LXR-beta (Homo sapiens) (P55055 whole entry, looked up, the tested form may be a part): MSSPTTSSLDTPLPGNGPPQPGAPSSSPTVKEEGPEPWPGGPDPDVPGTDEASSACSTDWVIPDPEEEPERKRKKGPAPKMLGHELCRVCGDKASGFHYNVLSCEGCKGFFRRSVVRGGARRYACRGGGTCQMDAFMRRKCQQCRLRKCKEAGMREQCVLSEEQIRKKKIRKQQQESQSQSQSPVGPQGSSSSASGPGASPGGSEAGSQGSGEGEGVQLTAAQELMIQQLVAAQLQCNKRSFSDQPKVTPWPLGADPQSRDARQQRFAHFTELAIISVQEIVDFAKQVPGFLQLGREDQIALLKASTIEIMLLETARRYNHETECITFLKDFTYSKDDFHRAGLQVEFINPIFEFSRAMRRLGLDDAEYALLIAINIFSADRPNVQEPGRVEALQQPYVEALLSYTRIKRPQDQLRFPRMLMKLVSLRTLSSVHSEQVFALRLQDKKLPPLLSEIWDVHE
# Outline: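 Multiplexed reporter assay, HepG2, 24 h dosing. Fluorescence of labelled RT-PCR products after capillary electrophoresis gives transcript level; positive fitting direction relative to DMSO.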
# [20] = biological target: Hepatocyte nuclear factor 4-alpha (Homo sapiens) (UniProt P41235); experiment: ATG_HNF4a_TRANS: Attagene TRANS-FACTORIAL HepG2 Assay for human Hepatocyte Nuclear Factor 4 alpha (HNF4a) (AID 2282982; active = hit-call score of the fitted dose curve at least 0.9, where 1 is the maximum); conditions: HepG2 HNF4a transactivation reporter, mRNA readout
# Sequence of Hepatocyte nuclear factor 4-alpha (Homo sapiens) (P41235 whole entry, looked up, the tested form may be a part): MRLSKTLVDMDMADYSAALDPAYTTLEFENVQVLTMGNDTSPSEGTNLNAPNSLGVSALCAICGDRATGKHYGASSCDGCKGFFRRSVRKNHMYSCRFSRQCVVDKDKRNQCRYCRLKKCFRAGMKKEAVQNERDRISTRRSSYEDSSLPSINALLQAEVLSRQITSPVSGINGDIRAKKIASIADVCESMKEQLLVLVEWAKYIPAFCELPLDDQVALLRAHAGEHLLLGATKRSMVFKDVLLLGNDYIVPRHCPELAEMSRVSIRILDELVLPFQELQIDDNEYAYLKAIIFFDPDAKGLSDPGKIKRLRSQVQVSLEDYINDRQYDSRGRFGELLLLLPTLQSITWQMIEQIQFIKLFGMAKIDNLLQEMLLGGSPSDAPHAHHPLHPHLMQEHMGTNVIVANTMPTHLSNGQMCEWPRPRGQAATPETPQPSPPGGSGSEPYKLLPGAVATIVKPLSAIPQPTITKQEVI
# Outline: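 Endpoint reflects transcriptional activation of a GAL4-UAS reporter by an HNF4a-GAL4 chimera in transfected HepG2 cells, 24 h post-dosing. Fluorescence from RT-PCR products separated by capillary electrophoresis; DMSO baseline.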
smiles,measurement,setting,value
O=P(OC(CCl)CCl)(OC(CCl)CCl)OC(CCl)CCl,outcome,[1],inactive
same,outcome,[2],inactive
same,outcome,[3],inactive
same,AC50,[4],32 µM (active)
same,AC50,[5],144 µM (active)
same,outcome,[6],inactive
same,AC50,[7],187 µM (active)
same,AC50,[8],143 µM (active)
same,outcome,[9],inactive
same,outcome,[10],inactive
same,AC50,[11],103 µM (active)
same,AC50,[12],39.3 µM (active)
same,AC50,[13],8.26 µM (active)
same,outcome,[14],inactive
same,outcome,[15],inactive
same,outcome,[16],inactive
same,outcome,[17],inactive
CCCCCCCCCCCCc1ccccc1,outcome,[1],inactive
same,outcome,[2],inactive
same,outcome,[3],inactive
same,outcome,[5],inactive
same,outcome,[6],inactive
same,outcome,[7],inactive
same,outcome,[8],inactive
same,outcome,[9],inactive
same,outcome,[10],inactive
same,outcome,[11],inactive
same,outcome,[12],inactive
same,outcome,[13],inactive
same,outcome,[14],inactive
same,outcome,[15],inactive
same,AC50,[16],26.6 µM (active)
same,outcome,[18],inactive
Cc1c(-c2cccnc2)c2ccccc2n1CCCCC(=O)O,outcome,[19],inactive
same,outcome,[5],inactive
same,outcome,[6],inactive
same,outcome,[7],inactive
same,outcome,[8],inactive
same,AC50,[9],100 µM (active)
same,outcome,[10],inactive
same,outcome,[11],inactive
same,outcome,[12],inactive
same,outcome,[13],inactive
same,outcome,[14],inactive
same,outcome,[15],inactive
same,outcome,[16],inactive
same,outcome,[17],inactive
same,outcome,[18],inactive
CC/C(=C\C(=N/O)C(N)=O)C(C)[N+](=O)[O-] (stereo not given),outcome,[1],inactive
same,outcome,[3],inactive
same,outcome,[5],inactive
same,outcome,[6],inactive
same,outcome,[7],inactive
same,outcome,[8],inactive
same,AC50,[10],38.7 µM (active)
same,outcome,[11],inactive
same,outcome,[12],inactive
same,outcome,[13],inactive
same,outcome,[14],inactive
same,AC50,[15],20 µM (active)
same,outcome,[16],inactive
same,outcome,[17],inactive
CCOC(=O)CC(CC(=O)OCC)(OC(C)=O)C(=O)OCC,outcome,[1],inactive
same,outcome,[3],inactive
same,outcome,[4],inactive
same,outcome,[5],inactive
same,outcome,[6],inactive
same,outcome,[7],inactive
same,outcome,[8],inactive
same,outcome,[9],inactive
same,AC50,[10],61.4 µM (active)
same,outcome,[11],inactive
same,outcome,[12],inactive
same,outcome,[13],inactive
same,outcome,[14],inactive
same,outcome,[15],inactive
same,outcome,[16],inactive
same,outcome,[17],inactive
CC(=O)OC[C@H]1O[C@@](COC(C)=O)(O[C@H]2O[C@H](COC(C)=O)[C@@H](OC(C)=O)[C@H](OC(C)=O)[C@H]2OC(C)=O)[C@@H](OC(C)=O)[C@@H]1OC(C)=O,outcome,[19],inactive
same,outcome,[20],inactive
same,outcome,[2],inactive
same,outcome,[3],inactive
same,outcome,[6],inactive
same,outcome,[7],inactive
same,outcome,[8],inactive
same,outcome,[10],inactive
same,outcome,[11],inactive
same,outcome,[12],inactive
same,outcome,[13],inactive
same,outcome,[14],inactive
same,outcome,[15],inactive
same,outcome,[16],inactive
same,outcome,[17],inactive
O=C(NS(=O)(=O)/C=C/c1ccccc1)c1ccc(F)cc1Cl,outcome,[1],inactive
same,outcome,[3],inactive
same,outcome,[4],inactive
same,outcome,[5],inactive
same,outcome,[6],inactive
same,outcome,[7],inactive
same,outcome,[8],inactive
same,outcome,[9],inactive
same,outcome,[10],inactive
same,outcome,[11],inactive
same,outcome,[12],inactive
same,outcome,[13],inactive
same,outcome,[14],inactive
same,outcome,[15],inactive
same,outcome,[16],inactive
same,outcome,[17],inactive
CN(C)c1ccc(Cc2ccc(N(C)C)cc2)cc1,outcome,[19],inactive
same,outcome,[2],inactive
same,AC50,[4],49.1 µM (active)
same,outcome,[5],inactive
same,outcome,[6],inactive
same,AC50,[7],180 µM (active)
same,outcome,[8],inactive
same,AC50,[9],37.9 µM (active)
same,AC50,[10],78.2 µM (active)
same,AC50,[11],56.7 µM (active)
same,outcome,[12],inactive
same,outcome,[13],inactive
same,outcome,[14],inactive
same,outcome,[15],inactive
same,outcome,[16],inactive
same,AC50,[18],58.5 µM (active)

# From PubChem BioAssay (EPA / NIEHS)
